Laboratory results published in PubChem BioAssay (NCI).
About 83,000 compounds went through this panel and 20% of them were active in at least one assay; those are over-represented in the sample as a whole.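 Plates (96-well) were seeded with cells, treated with compound at one concentration, and incubated for 48 hours before percent growth was determined.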 Values without a mark were called inactive. Activity calls are given as the source filed them. How the source made its calls: active means growth percent below 10; inactive means the rest.

Legend:
Test in all cases: NCI-60 one-dose screen, 48 h (100 = growth as untreated, 0 = no growth, -100 = all killed)
NCI-H23 lung = system: NCI-H23 lung
NCI-H226 lung = system: NCI-H226 lung
NCI-H322M lung = settings: 10 µM unless noted
HOP-62 NSCLC = system: HOP-62 NSCLC
NCI-H460 lung = system: NCI-H460 lung
HOP-92 NSCLC = system: HOP-92 NSCLC
NCI-H522 lung = system: NCI-H522 lung
A549/ATCC NSCLC = system: A549/ATCC NSCLC
786-0 renal = system: 786-0 renal
COLO 205 colon = system: COLO 205 colon
DU-145 prostate = system: DU-145 prostate
K-562 leukemia = system: K-562 leukemia
MALME-3M melanoma = system: MALME-3M melanoma
MDA-MB-231 breast = system: MDA-MB-231 breast
RXF 393 renal = system: RXF 393 renal
SF-268 CNS = system: SF-268 CNS
SF-295 CNS = system: SF-295 CNS
SF-539 CNS = system: SF-539 CNS
UACC-257 melanoma = system: UACC-257 melanoma
M14 melanoma = system: M14 melanoma

Oc1ccccc1C=Nc1ccc(N2CCN(c3ccccc3)CC2)cc1
growth (NCI-H23 lung; 10 µM unless noted): 93.4% | growth (NCI-H226 lung; 10 µM unless noted): 110% | growth (NCI-H322M lung): 98.2% | growth (HOP-62 NSCLC; 10 µM unless noted): 74.7% | growth (NCI-H460 lung; 10 µM unless noted): 111% | growth (HOP-92 NSCLC; 10 µM unless noted): 99.5% | growth (NCI-H522 lung; 10 µM unless noted): 95.7% | growth (A549/ATCC NSCLC; 10 µM unless noted): 92.1% | growth (786-0 renal; 10 µM unless noted): 94.1% | growth (COLO 205 colon; 10 µM unless noted): 93.7% | growth (DU-145 prostate; 10 µM unless noted): 104% | growth (K-562 leukemia; 10 µM unless noted): 80.7% | growth (MALME-3M melanoma; 10 µM unless noted): 114% | growth (MDA-MB-231 breast; 10 µM unless noted): 100% | growth (RXF 393 renal; 10 µM unless noted): 97.7% | growth (SF-268 CNS; 10 µM unless noted): 99.2% | growth (SF-295 CNS; 10 µM unless noted): 103% | growth (SF-539 CNS; 10 µM unless noted): 77.2% | growth (UACC-257 melanoma; 10 µM unless noted): 97% | growth (M14 melanoma; 10 µM unless noted): 96.3%

CC(=O)/C=C/c1ccc(OCc2ccc(C(C)(C)C)cc2)cc1
growth (NCI-H23 lung; 10 µM): 52.5% | growth (NCI-H23 lung; 100 µM): 31.7% | growth (NCI-H226 lung; 10 µM): 77.5% | growth (NCI-H226 lung; 100 µM): 38.3% | growth (NCI-H322M lung): 19.4% [100 µM] | growth (HOP-62 NSCLC; 10 µM): 88% | growth (HOP-62 NSCLC; 100 µM): 26.8% | growth (NCI-H460 lung; 10 µM): 84.4% | growth (NCI-H460 lung; 100 µM): 24.6% | growth (HOP-92 NSCLC; 10 µM): 89.5% | growth (HOP-92 NSCLC; 100 µM): -14.7% (active) | growth (NCI-H522 lung; 10 µM): 76.1% | growth (NCI-H522 lung; 100 µM): -8.78% (active) | growth (A549/ATCC NSCLC; 10 µM): 80.3% | growth (A549/ATCC NSCLC; 100 µM): 41.8% | growth (786-0 renal; 10 µM): 91.9% | growth (786-0 renal; 100 µM): 20.7% | growth (COLO 205 colon; 10 µM): 78.6% | growth (COLO 205 colon; 100 µM): -65.6% (active) | growth (DU-145 prostate; 10 µM): 89% | growth (DU-145 prostate; 100 µM): 61% | growth (K-562 leukemia; 10 µM): 39.1% | growth (K-562 leukemia; 100 µM): 13.4% | growth (MALME-3M melanoma; 10 µM): 86.4% | growth (MALME-3M melanoma; 100 µM): 29% | growth (MDA-MB-231 breast; 10 µM): 84.2% | growth (MDA-MB-231 breast; 100 µM): -39.2% (active) | growth (RXF 393 renal; 10 µM): 94.6% | growth (RXF 393 renal; 100 µM): 1.8% (active) | growth (SF-268 CNS; 10 µM): 94.2% | growth (SF-268 CNS; 100 µM): 42.3% | growth (SF-295 CNS; 10 µM): 69.6% | growth (SF-295 CNS; 100 µM): 27.2% | growth (SF-539 CNS; 10 µM): 78.4% | growth (SF-539 CNS; 100 µM): 34.1% | growth (UACC-257 melanoma; 10 µM): 70.6% | growth (UACC-257 melanoma; 100 µM): 2.75% (active) | growth (M14 melanoma; 10 µM): 67% | growth (M14 melanoma; 100 µM): 10.5%

CN1CCN(Cc2ccc(NC(=O)c3nc4ccc5[nH]ncc5c4c4c3CCCC4)cc2C(F)(F)F)CC1
growth (NCI-H23 lung; 10 µM unless noted): -21.9% (active) | growth (NCI-H226 lung; 10 µM unless noted): 73.4% | growth (NCI-H322M lung): 19% | growth (HOP-62 NSCLC; 10 µM unless noted): -75.9% (active) | growth (NCI-H460 lung; 10 µM unless noted): -58.6% (active) | growth (HOP-92 NSCLC; 10 µM unless noted): -79.9% (active) | growth (NCI-H522 lung; 10 µM unless noted): -70.7% (active) | growth (A549/ATCC NSCLC; 10 µM unless noted): -83.1% (active) | growth (786-0 renal; 10 µM unless noted): -85.4% (active) | growth (COLO 205 colon; 10 µM unless noted): -86.8% (active) | growth (DU-145 prostate; 10 µM unless noted): -73.1% (active) | growth (K-562 leukemia; 10 µM unless noted): -48.4% (active) | growth (MALME-3M melanoma; 10 µM unless noted): -75.7% (active) | growth (MDA-MB-231 breast; 10 µM unless noted): -81.2% (active) | growth (RXF 393 renal; 10 µM unless noted): -97.1% (active) | growth (SF-268 CNS; 10 µM unless noted): -75.7% (active) | growth (SF-295 CNS; 10 µM unless noted): -67.7% (active) | growth (SF-539 CNS; 10 µM unless noted): -89.3% (active) | growth (UACC-257 melanoma; 10 µM unless noted): -80.3% (active) | growth (M14 melanoma; 10 µM unless noted): -64.1% (active)

COc1cccc(C2C(C#N)=C(N)Oc3cc(OCCCCCC[P+](c4ccccc4)(c4ccccc4)c4ccccc4)ccc32)c1 (centres undefined)
growth (NCI-H23 lung; 10 µM unless noted): -23.1% (active) | growth (NCI-H226 lung; 10 µM unless noted): 7.81% (active) | growth (NCI-H322M lung): 6.6% (active) | growth (HOP-62 NSCLC; 10 µM unless noted): -39% (active) | growth (NCI-H460 lung; 10 µM unless noted): -44.4% (active) | growth (HOP-92 NSCLC; 10 µM unless noted): -51.7% (active) | growth (NCI-H522 lung; 10 µM unless noted): -10.7% (active) | growth (A549/ATCC NSCLC; 10 µM unless noted): 10.2% | growth (786-0 renal; 10 µM unless noted): -46.3% (active) | growth (COLO 205 colon; 10 µM unless noted): -62.5% (active) | growth (DU-145 prostate; 10 µM unless noted): 1.62% (active) | growth (K-562 leukemia; 10 µM unless noted): -21.2% (active) | growth (MALME-3M melanoma; 10 µM unless noted): -73.3% (active) | growth (MDA-MB-231 breast; 10 µM unless noted): -54.1% (active) | growth (RXF 393 renal; 10 µM unless noted): -63.8% (active) | growth (SF-268 CNS; 10 µM unless noted): -38.5% (active) | growth (SF-295 CNS; 10 µM unless noted): -41.4% (active) | growth (SF-539 CNS; 10 µM unless noted): -58.1% (active) | growth (UACC-257 melanoma; 10 µM unless noted): -21.5% (active) | growth (M14 melanoma; 10 µM unless noted): -49.7% (active)

CC[C@]1(O)CC2CN(CCc3c([nH]c4ccccc34)C(C(=O)OC)(c3cc4c(cc3OC)N(C=O)[C@H]3[C@@](O)(C(=O)OC)[C@H](OC(C)=O)[C@]5(CC)[C@@H]6C[C@@H]6CN6CC[C@]43[C@@H]65)C2)C1 (some centres undefined)
growth (NCI-H23 lung; 10 µM unless noted): 6.32% (active) | growth (NCI-H226 lung; 10 µM unless noted): 19.3% | growth (NCI-H322M lung): 73.9% | growth (HOP-62 NSCLC; 10 µM unless noted): 22.5% | growth (NCI-H460 lung; 10 µM unless noted): 3.37% (active) | growth (HOP-92 NSCLC; 10 µM unless noted): -0.4% (active) | growth (NCI-H522 lung; 10 µM unless noted): -21.4% (active) | growth (A549/ATCC NSCLC; 10 µM unless noted): 17.9% | growth (786-0 renal; 10 µM unless noted): 5.62% (active) | growth (COLO 205 colon; 10 µM unless noted): -87.9% (active) | growth (DU-145 prostate; 10 µM unless noted): -41.4% (active) | growth (K-562 leukemia; 10 µM unless noted): 27.5% | growth (MALME-3M melanoma; 10 µM unless noted): 34.2% | growth (MDA-MB-231 breast; 10 µM unless noted): -27.5% (active) | growth (RXF 393 renal; 10 µM unless noted): 32.9% | growth (SF-268 CNS; 10 µM unless noted): 15.3% | growth (SF-295 CNS; 10 µM unless noted): -4.56% (active) | growth (SF-539 CNS; 10 µM unless noted): 0.385% (active) | growth (UACC-257 melanoma; 10 µM unless noted): 53.2% | growth (M14 melanoma; 10 µM unless noted): -31.6% (active)

N#C/C(=N\Nc1ccc(Cl)cc1)C(=O)Nc1cc(-c2ccccc2)nn1-c1ccccc1
growth (NCI-H23 lung; 10 µM unless noted): 1.09% (active) | growth (NCI-H226 lung; 10 µM unless noted): 51.5% | growth (NCI-H322M lung): 11.9% | growth (HOP-62 NSCLC; 10 µM unless noted): 61.4% | growth (NCI-H460 lung; 10 µM unless noted): 8.34% (active) | growth (HOP-92 NSCLC; 10 µM unless noted): -23.4% (active) | growth (NCI-H522 lung; 10 µM unless noted): 7.38% (active) | growth (A549/ATCC NSCLC; 10 µM unless noted): 33.8% | growth (786-0 renal; 10 µM unless noted): 45.2% | growth (COLO 205 colon; 10 µM unless noted): 65.4% | growth (DU-145 prostate; 10 µM unless noted): 35% | growth (K-562 leukemia; 10 µM unless noted): 12.2% | growth (MALME-3M melanoma; 10 µM unless noted): 2.07% (active) | growth (MDA-MB-231 breast; 10 µM unless noted): 24.3% | growth (RXF 393 renal; 10 µM unless noted): 47.1% | growth (SF-268 CNS; 10 µM unless noted): 19.9% | growth (SF-295 CNS; 10 µM unless noted): 1.62% (active) | growth (SF-539 CNS; 10 µM unless noted): 52.3% | growth (UACC-257 melanoma; 10 µM unless noted): 13.2% | growth (M14 melanoma; 10 µM unless noted): 35.6%

FC(F)(F)Sc1ccc(/C=C/c2cc(/C=C/c3ccc(SC(F)(F)F)cc3)n(-c3ccccc3)n2)cc1
growth (NCI-H23 lung; 10 µM unless noted): 103% | growth (NCI-H226 lung; 10 µM unless noted): 89.5% | growth (NCI-H322M lung): 93.7% | growth (HOP-62 NSCLC; 10 µM unless noted): 90.8% | growth (NCI-H460 lung; 10 µM unless noted): 99.8% | growth (HOP-92 NSCLC; 10 µM unless noted): 87.3% | growth (NCI-H522 lung; 10 µM unless noted): 89.4% | growth (A549/ATCC NSCLC; 10 µM unless noted): 89.5% | growth (786-0 renal; 10 µM unless noted): 91.8% | growth (COLO 205 colon; 10 µM unless noted): 92.8% | growth (DU-145 prostate; 10 µM unless noted): 108% | growth (K-562 leukemia; 10 µM unless noted): 91% | growth (MALME-3M melanoma; 10 µM unless noted): 98.8% | growth (MDA-MB-231 breast; 10 µM unless noted): 89.5% | growth (RXF 393 renal; 10 µM unless noted): 113% | growth (SF-268 CNS; 10 µM unless noted): 91% | growth (SF-295 CNS; 10 µM unless noted): 96.6% | growth (SF-539 CNS; 10 µM unless noted): 98.1% | growth (UACC-257 melanoma; 10 µM unless noted): 86.4% | growth (M14 melanoma; 10 µM unless noted): 95.2%
